Hits are enriched below; roughly 1.2% of the tested compounds scored in any of these assays.
GSH fluor: compound fluorescence on glutathione beads, profiling panel, artefact control, biophysical, 488/530 nm, flow cytometry | GSH beads flow cytometry, compound fluorescence 488/530 nm; active compounds read high | fluorescence (KMESF) at 10 µM | 190,000 compounds, 0.25% hits; in the data active means fluorescence above about 89;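 further: glutathione beads carrying GST-tagged Bcl family fusion proteins plus one bare bead set; values are compound well signal with DMSO vehicle wells as background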
RGS4-Gao reg: modulators of RGS4 binding to Galphao, primary screen, biochemical, multiplexed bead flow cytometry | Guanine nucleotide-binding protein G(o) subunit alpha (Homo sapiens), P09471 | binding response (% of control), % at 10 µM | 220,000 compounds, 0.33% hits | actives lie on both sides; in the data active means binding response below about 49% or above about 150%; inactive means in between;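 further: fluorescent Galphao activated with aluminum fluoride binding bead-coupled RGS4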
Target sequence (P09471 whole entry, looked up): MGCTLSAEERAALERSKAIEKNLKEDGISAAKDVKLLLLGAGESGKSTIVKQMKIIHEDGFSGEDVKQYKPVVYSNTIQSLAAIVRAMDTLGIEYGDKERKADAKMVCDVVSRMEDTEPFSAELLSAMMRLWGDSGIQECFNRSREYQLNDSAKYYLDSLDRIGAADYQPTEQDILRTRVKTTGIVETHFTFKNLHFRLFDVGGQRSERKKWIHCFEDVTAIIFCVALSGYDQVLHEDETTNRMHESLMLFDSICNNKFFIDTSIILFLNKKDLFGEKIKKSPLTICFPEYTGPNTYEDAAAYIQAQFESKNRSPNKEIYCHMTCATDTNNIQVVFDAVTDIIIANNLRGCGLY
Avidin fluor: green autofluorescence of compounds with avidin beads – biophysical, 488/530 nm, flow cytometry, artefact control, profiling panel; compound fluorescence 488/530 nm; active compounds read high; fluorescence (KMESF) at 10 µM; 220,000 compounds, 0.38% hits; in the data active means fluorescence above about 47
RGS16-Gao HTS: modulators of RGS16 binding to Galphao, primary screen, biochemical, human proteins, multiplexed bead flow cytometry | Regulator of G-protein signaling 16 (Homo sapiens) + Guanine nucleotide-binding protein … | bead-based flow cytometry RGS16-Galphao binding, fluorescence; actives lie on both sides | binding response (% of control), % at 10 µM | 220,000 compounds, 0.38% hits; call rule not given here;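 further: Galphao activated by GDP with aluminum fluoride before binding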
Target sequence (O15492 whole entry, looked up): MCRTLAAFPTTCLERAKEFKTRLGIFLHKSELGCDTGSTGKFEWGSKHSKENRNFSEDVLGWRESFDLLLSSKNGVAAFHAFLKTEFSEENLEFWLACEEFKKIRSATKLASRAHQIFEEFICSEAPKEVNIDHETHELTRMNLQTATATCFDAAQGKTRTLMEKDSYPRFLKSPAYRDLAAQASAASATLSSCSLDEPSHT
Target sequence (P09471 whole entry, looked up): as the sequence (P09471 whole entry, looked up) above
RGS8-Gao: RGS8-Galphao binding modulators, primary screen, biochemical, multiplexed bead flow cytometry. response (percent of control binding), % at 10 µM. actives lie on both sides. Guanine nucleotide-binding protein G(o) subunit alpha (Homo sapiens), P09471. 220,000 compounds, 0.34% hits; in the data active means response below about 60% or above about 140%; inactive means in between;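 further: Galphao activated as the GDP aluminium fluoride complex binding bead-coupled RGS8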
RGS7-Gao reg: RGS7-Galphao binding modulators, primary screen, biochemical, multiplexed bead flow cytometry. Guanine nucleotide-binding protein G(o) subunit alpha (Homo sapiens), P09471. binding response (% of control), % at 10 µM. actives lie on both sides. 220,000 compounds, 0.35% hits; in the data active means binding response below about 49% or above about 150%; inconclusive means no clear call, values can overlap the other calls; inactive means in between;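 further: fluorescent Galphao held in activated GDP-AlF4 state binding bead-coupled RGS7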
* hit, by the source's call; [ ] = remark or other dose.

Results for Cc1ccc(-n2c(CCc3nc4ccccc4[nH]3)n[nH]c2=S)cc1 ?
GSH fluor: 12; RGS4-Gao reg: 103; Avidin fluor: 10; RGS16-Gao HTS: 109; RGS8-Gao: 101; RGS7-Gao reg: 103

Results for CN(C(=O)Nc1ccc(Cl)cc1Cl)C1CCCC1 ?
GSH fluor: 18; RGS4-Gao reg: 97; Avidin fluor: 8; RGS16-Gao HTS: 95; RGS8-Gao: 95; RGS7-Gao reg: 96

How did O=C(O)C(Cc1c[nH]c2ccccc12)N1C(=O)c2ccccc2C1=O (configuration not stated) do in these assays?
RGS4-Gao reg: 99; Avidin fluor: 6; RGS16-Gao HTS: 103; RGS8-Gao: 104; RGS7-Gao reg: inconclusive

What do the screens show for `Nc1c(C(=O)c2ccco2)oc2ccccc12`?
GSH fluor: 17; RGS4-Gao reg: 96; Avidin fluor: 10; RGS16-Gao HTS: 96; RGS8-Gao: 97; RGS7-Gao reg: inconclusive

Results for Cc1cc(S(=O)(=O)N2CCN(c3ccccc3C)CC2)ccc1F ?
GSH fluor: 23; RGS4-Gao reg: 102; Avidin fluor: 5; RGS16-Gao HTS: 106; RGS8-Gao: 104; RGS7-Gao reg: 102

How did NS(=O)(=O)c1ccc(NS(=O)(=O)c2ccc(NC(=O)c3ccc(-c4ccccc4)cc3)cc2)cc1 do in these assays?
GSH fluor: 13; RGS4-Gao reg: 106; Avidin fluor: 373*; RGS16-Gao HTS: 410; RGS8-Gao: 110; RGS7-Gao reg: 113

Results for COc1cc(C(=O)NNC(=S)NC(=O)c2ccc(Cl)cc2)cc(OC)c1OC ?
GSH fluor: 446*; RGS4-Gao reg: 109; Avidin fluor: 20; RGS16-Gao HTS: 107; RGS8-Gao: 99; RGS7-Gao reg: 103

How did CCOc1ccccc1NC(=O)Nc1ccc(Br)cn1 do in these assays?
GSH fluor: 24; RGS4-Gao reg: 100; Avidin fluor: 11; RGS16-Gao HTS: 101; RGS8-Gao: 101; RGS7-Gao reg: 100

Results for CC(=O)Nc1ccc(S(=O)(=O)N2CCOCC2)cc1 ?
GSH fluor: 140*; RGS4-Gao reg: 78; Avidin fluor: 4; RGS16-Gao HTS: 88; RGS8-Gao: 95; RGS7-Gao reg: 80

What do the screens show for `Cc1ccc(S(=O)(=O)Oc2ccc(/C=C(/NC(=O)c3ccccc3)C(=O)NC(C)C(=O)O)cc2)cc1` (configuration not stated)?
GSH fluor: 11; RGS4-Gao reg: 102; Avidin fluor: 3; RGS16-Gao HTS: 106; RGS8-Gao: 104; RGS7-Gao reg: 105

What do the screens show for `S=C1CCC(c2ccc(Br)cc2)=NN1c1ccccc1`?
RGS4-Gao reg: 91; Avidin fluor: 11; RGS16-Gao HTS: 110; RGS8-Gao: 96; RGS7-Gao reg: inconclusive

What do the screens show for `COCCN=C1Sc2nc3cc4c(cc3cc2CN1CC1CCCO1)OCO4` (configuration not stated)?
GSH fluor: 14; RGS4-Gao reg: 100; Avidin fluor: 9; RGS16-Gao HTS: 99; RGS8-Gao: 98; RGS7-Gao reg: 98

Results for CCC1(CC)C(=O)NC(=O)NC1=NCCc1ccc(O)cc1 ?
GSH fluor: 14; RGS4-Gao reg: 97; Avidin fluor: 75*; RGS16-Gao HTS: 99; RGS8-Gao: 96; RGS7-Gao reg: 108

How did O=C(Nc1cccc([N+](=O)[O-])c1)Nc1cccc([N+](=O)[O-])c1 do in these assays?
GSH fluor: 12; RGS4-Gao reg: 102; Avidin fluor: 25; RGS16-Gao HTS: 100; RGS8-Gao: 102; RGS7-Gao reg: 105

What do the screens show for `O=C(COc1ccccc1)NC1CCCc2ccccc21` (configuration not stated)?
GSH fluor: 6; RGS4-Gao reg: 95; Avidin fluor: 13; RGS16-Gao HTS: 99; RGS8-Gao: 100; RGS7-Gao reg: 99

How did CN1CCC(N(C)C(=O)c2sc3cc(F)ccc3c2Cl)CC1 do in these assays?
GSH fluor: 14; RGS4-Gao reg: 131; Avidin fluor: 136*; RGS16-Gao HTS: 104; RGS8-Gao: 95; RGS7-Gao reg: inconclusive

Results for Nc1nc2ccc(O)cc2s1 ?
GSH fluor: 187*; RGS4-Gao reg: 95; Avidin fluor: 5; RGS16-Gao HTS: 102; RGS8-Gao: 102; RGS7-Gao reg: 101

Results for O=C(COC(=O)c1ccccc1Oc1ccccc1)NC1CCS(=O)(=O)C1 (configuration not stated) ?
GSH fluor: 13; RGS4-Gao reg: 103; Avidin fluor: 48*; RGS16-Gao HTS: 101; RGS8-Gao: 101; RGS7-Gao reg: 110

What do the screens show for `CCOC(=O)CCC(=O)NCc1ccc2c(c1)cc(C)n2C`?
GSH fluor: 15; RGS4-Gao reg: 127; Avidin fluor: 53*; RGS16-Gao HTS: 178; RGS8-Gao: 104; RGS7-Gao reg: 125

What do the screens show for `CC(=O)NC1CC(C)(C)N(OC(C)=O)C(C)(C)C1`?
GSH fluor: 36; RGS4-Gao reg: 111; Avidin fluor: 53*; RGS16-Gao HTS: 114; RGS8-Gao: 105; RGS7-Gao reg: 133

Results for Cc1cccc(NC(=O)CSc2nnc(-c3ccc(S(=O)(=O)N4CCOCC4)cc3)n2C)c1 ?
GSH fluor: 12; RGS4-Gao reg: 105; Avidin fluor: 68*; RGS16-Gao HTS: 103; RGS8-Gao: 101; RGS7-Gao reg: 116

What do the screens show for `O=C1CCC(C(=O)OCC(=O)c2ccccc2)N1` (configuration not stated)?
GSH fluor: 10; RGS4-Gao reg: 75; Avidin fluor: 8; RGS16-Gao HTS: 75; RGS8-Gao: 79; RGS7-Gao reg: 69

Results for COc1ccc(CCNC(=O)CC2COc3ccccc3O2)cc1OC (configuration not stated) ?
GSH fluor: 26; RGS4-Gao reg: 101; Avidin fluor: 48*; RGS16-Gao HTS: 102; RGS8-Gao: 100; RGS7-Gao reg: 107

How did CC(C)N=C(NS(=O)(=O)c1ccccc1)C(Cl)(Cl)Cl do in these assays?
GSH fluor: 18; RGS4-Gao reg: 99; Avidin fluor: 7; RGS16-Gao HTS: 102; RGS8-Gao: 101; RGS7-Gao reg: 97

What do the screens show for `Cc1cc2ncn(C(=O)N3CCCCCC3)c2cc1C`?
GSH fluor: 97*; RGS4-Gao reg: 91; Avidin fluor: 2; RGS16-Gao HTS: 44; RGS8-Gao: 88; RGS7-Gao reg: 93

How did CCOc1cccc(C(=O)Nc2cccc(-c3nnc(-c4ccc(C)cc4)o3)c2)c1 do in these assays?
GSH fluor: 24; RGS4-Gao reg: 151*[activator]; Avidin fluor: 46; RGS16-Gao HTS: 341; RGS8-Gao: 109; RGS7-Gao reg: 143

Screens: PubChem BioAssay, NMMLSC
